# Compound activity from PubChem.
# The list is not random: actives were taken first. Their share in the collection is about 12%.
# PLK1 PBD block – blocks phosphopeptide binding to human PLK1 polo-box domain; AID 720504; Plk1 PBD binding of FITC phosphopeptide, fluorescence polarization; 360,000 tested, 2.8% active; Potency, µM, for the others: max response, negative = inhibition, usual class: inhibitors; P53350; note: potency is the fitted concentration of half-maximal effect; series mostly up to about 57 µM; % is set by controls: 0 for no effect and ±100 for the full control effect; nearly all actives have a fitted effect of over 65% in size
# JMJD2A Tudor inh – JMJD2A Tudor domain (human) inhibition. O75164. AlphaScreen JMJD2A-Tudor / H3K4me3 peptide binding. Potency, µM (doses to about 114 µM), for inactives: at the highest dose activity change, negative = inhibition, usual class: inhibitors. 390,000 tested, 4.4% active; note: potency is the fitted concentration of half-maximal effect; % is set by controls: 0 for no effect and ±100 for the full control effect; nearly all actives have a fitted effect of over 50% in size
# PI5P4K alpha inh – blocks human PI5P4K alpha kinase activity. PI5P4Kalpha enzyme, ADP-Glo luminescence, 60 min; stronger effect = lower value. 330,000 tested, 1.2% active. P48426. max response, %; active = max response of -50% or lower; inconclusive = between -30% and -50%; inactive = -30% or higher; note: value at the top dose of about 77 µM; % is set by controls: 0 for no effect and ±100 for the full control effect
#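 Human PI5P4Kalpha with substrate in 0.038 M HEPES pH 7.4, 0.28 mM EGTA, 0.1% CHAPS, 5% DMSO; reaction started with 5 microM ATP (final), 60 min at room temperature. ADP formed read by ADP-Glo luminescence.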
# HP1b chromo inh – blocks HP1-beta chromodomain binding to methylated histone tails | AlphaScreen HP1-beta / biotin-H3K9me3 peptide binding | 390,000 tested, 0.56% active | P83916 | Potency, µM (highest dose often 114 µM), inactives show at the highest dose activity change, negative = inhibition, most hits filed as inhibitors; note: potency is the fitted concentration of half-maximal effect; nearly all actives have a fitted effect of over 70% in size
# Target sequence (P83916 whole entry, looked up): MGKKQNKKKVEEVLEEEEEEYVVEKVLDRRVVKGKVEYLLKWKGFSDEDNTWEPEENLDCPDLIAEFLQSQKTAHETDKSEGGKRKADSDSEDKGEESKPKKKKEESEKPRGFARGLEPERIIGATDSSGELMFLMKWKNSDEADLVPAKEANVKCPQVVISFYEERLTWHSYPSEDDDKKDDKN
#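 Compound inhibition of the preformed complex between 50 nM HP1-beta and 50 nM biotinylated H3K9me3 peptide was read by AlphaScreen. Buffer was PBS pH 7.4 with 0.01% Tween-20. Incubations ran 30 min at room temperature, with 10 ug/mL donor/acceptor beads.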
# BAZ2B inh – BAZ2B (human) inhibition; 360,000 tested, 4.4% active; Q9UIF8; AID 504333; AlphaScreen BAZ2B-H3K14Ac peptide displacement; Potency, µM (series often up to 114 µM), for inactives: at the top dose activity change, negative = inhibition, actives largely listed as inhibitors; note: potency is the fitted concentration of half-maximal effect; % is set by controls: 0 for no effect and ±100 for the full control effect; nearly all actives have a fitted effect of over 60% in size
#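 Multi-concentration screen (max 110 uM) measuring displacement of acetylated histone H3 peptide from BAZ2B by AlphaScreen, using 50 nM protein, 50 nM peptide and 10 ug/mL streptavidin donor plus Ni-chelate acceptor beads.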
# G9a block – blocks human histone lysine methyltransferase G9a. Q96KQ7. G9a H3K9 monomethylation, AlphaScreen, 2 h. Potency, µM (highest dose often 102 µM), inactives show at the top dose activity, negative = inhibition, hits mostly inhibitors. 350,000 tested, 8.8% active; note: potency is the fitted concentration of half-maximal effect; % is set by controls: 0 for no effect and ±100 for the full control effect; nearly all actives have a fitted effect of over 75% in size
# Target sequence (Q96KQ7 913-1193 limits assumed): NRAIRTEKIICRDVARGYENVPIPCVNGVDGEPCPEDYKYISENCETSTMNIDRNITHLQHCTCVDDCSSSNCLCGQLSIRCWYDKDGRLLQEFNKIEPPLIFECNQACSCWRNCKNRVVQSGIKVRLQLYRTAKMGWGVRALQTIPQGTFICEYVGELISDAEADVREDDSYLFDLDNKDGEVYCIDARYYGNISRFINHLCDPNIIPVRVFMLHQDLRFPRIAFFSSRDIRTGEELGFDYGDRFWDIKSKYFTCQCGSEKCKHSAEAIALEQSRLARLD
#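 Compounds were preincubated with 20 nM G9a for 15 min, after which biotinylated H3K9 peptide (500 nM) and SAM (20 uM) started a 2 h room-temperature reaction. Monomethylated product was quantified by antibody-based AlphaScreen chemiluminescence.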
# The depositor's hits bear a star; u = inconclusive; x = no result shown; [ ] = remark or other dose. Unless noted, calls come from the whole dose curve; as a rule, active = well fitted curve in the direction sought with a large enough effect; inconclusive = small, poorly fitted or top-dose-only effect, or another doubt; inactive = no such curve, though single readings can be large; an effect the other way counts as inactive or inconclusive.
SMILES,PLK1 PBD block,JMJD2A Tudor inh,PI5P4K alpha inh,HP1b chromo inh,BAZ2B inh,G9a block
CCC(C)N1CCN(S(=O)(=O)Cc2ccccc2)CC1 (configuration not stated),2%,2%,5,-1%,2%,-2%[59 µM]
Cc1c([N+](=O)[O-])cc(C(=O)Oc2ccc(Br)cc2C(=S)N2CCCCC2)cc1[N+](=O)[O-],u,u,-18,-28%,u,8.9µM*
Cc1cccc(-c2nc(CN3CCCC(C(=O)NCCc4ccc(Cl)cc4)C3)c(C)o2)c1 (configuration not stated),x,u,x,14%,56µM*,u
CCOc1ccc(NC(=O)CN(C)C(=O)c2ccc(NC3CC3)c([N+](=O)[O-])c2)cc1OCC,1%,-22%,4,-2%,-32%,u
O=[N+]([O-])c1cccc(S(=O)(=O)NCc2ccncc2)c1,-20%,-11%,1,24%,8%,-5%
S=C(Nc1ccc2cn[nH]c2c1)Nc1ccc(Cl)cc1Cl,15µM*,u,u,-22%,u,28µM*
Cc1nn(-c2ccccc2)c(N)c1C(O)(C(F)(F)F)C(F)(F)F,-8%,-9%,0,22%,-2%,5%
COc1ccc(C2CC(=O)N3C(=C2C#N)SCC3(O)c2ccccc2)cc1 (configuration not stated),-2%,u,x,3%,-27%,-35%[59 µM]
Cc1nc2sc(C(c3ccco3)N3CCN(c4ccc(F)cc4)CC3)c(O)n2n1 (configuration not stated),-8%,-22%,u,19%,u,x
Cc1c(C(=O)NCc2cccc(Cl)c2)sc2nc3n(c(=O)c12)CCCC3,x,79µM*,x,61%,18µM*,16µM*
O=C(O)c1ccncc1,x,x,x,x,x,27%[59 µM]
Cc1ccc(SCC(=O)OCC(=O)N(CCC#N)c2ccccc2)cc1C,-1%,u,-2,53%,13%,56µM*
COc1ccc(C(=O)COC(=O)c2ccccn2)cc1OC,-3%,-25%,0,24%,u,u
CC(C)c1ccc(/C=C2\SC(=S)N(CCC(=O)N3CCCCC3CCO)C2=O)cc1 (configuration not stated),-17%,13µM*,0,-38%[57 µM],u,45µM*
O=C(O)c1cccc(Nc2ncnc3ccccc23)c1,-7%,79µM*,x,26%,u,-30%[12.7 µM]
Cc1cc(NC(=O)CCC(=O)N(Cc2ccco2)C2(C(=O)NC3CCCCC3)CCN(C)CC2)no1,-2%,-12%,-1,-8%,3%,0%
O=[N+]([O-])c1ccc(S(=O)(=O)N2CCN(C3CCN(Cc4ccccc4)CC3)CC2)cc1,4%,1.8µM*,6,50µM*,28µM*,32µM*
CCSC1=N/C(=C\c2cccc(F)c2)C(=O)S1,-6%,-24%,12,19%,8%,-15%[59 µM]
CCOCc1nnc(NC(=O)c2ccc(OC)cc2)s1,-2%,-1%,1,30%,11%,10%[59 µM]
OCCNc1ncnc2c1c(-c1ccccc1)c(-c1ccccc1)n2Cc1ccco1,-26%,56µM*,5,-12%,50µM*,18µM*
CCN(C(=O)CN1C(=O)S/C(=C\c2ccc(F)cc2)C1=O)C1CCS(=O)(=O)C1 (configuration not stated),30µM*,-29%,6,-13%,3%,-4%
COc1ccc(C(=O)/C=C/c2ccc(O)cc2)c(O)c1C/C=C(\C)CCC=C(C)C,1%,28µM*,75,-19%,x,x
Cc1ccc(C)c(CN2CCCNC2=O)c1,-12%,-15%,x,21%,u,45µM*
CCN(CC)CCC(c1ccc(N(C)C)cc1)c1c(OC)cc(OC)c2ccc(=O)oc12 (configuration not stated),4%,45µM*,-4,-27%,40µM*,u
